This is a sample that favours compounds with a hit; in the whole collection about 4.6% have one here.
NTMT1 inhibitor: inhibitors of human N-terminal methyltransferase NTMT1. NTMT1 MTase-Glo SAH luminescence, purified enzyme. Potency, µM (highest dose often 114 µM), inactives show top-dose activity change, negative = inhibition, most hits filed as inhibitors. actives 2.5% (n = 59,000);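 also: potency is read from the fitted curve at half-maximal effect; plate controls were DMSO vehicle for no effect and no enzyme for full effect; nearly all actives have a fitted effect of over 65% in size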
Target sequence (Q9BV86 whole entry, looked up): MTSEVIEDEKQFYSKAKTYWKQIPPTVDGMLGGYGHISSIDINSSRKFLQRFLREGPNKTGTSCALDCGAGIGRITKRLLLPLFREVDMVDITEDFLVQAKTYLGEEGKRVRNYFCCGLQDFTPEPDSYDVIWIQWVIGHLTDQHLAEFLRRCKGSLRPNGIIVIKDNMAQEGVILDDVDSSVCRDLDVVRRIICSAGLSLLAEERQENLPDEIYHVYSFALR
HTT prom inh: inhibits huntingtin promoter activity. actives 0.93% (n = 48,000). Potency, µM (top dose mostly 57.5 µM), for the others: at the top dose activity change, negative = inhibition, actives largely listed as inhibitors. HEK293 HTT promoter firefly luciferase reporter, 24 h; also: potency is read from the fitted curve at half-maximal effect; nearly all actives have a fitted effect of over 50% in size
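HEK293 cells carrying firefly luciferase reporters were seeded at 2,500 per well in Opti-MEM and cultured for 24 h. They were then treated with compounds at up to 57.5 uM final for 24 h at 37 degrees C before Dual-Glo luminescence readout.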
GPR32 ag: activates human resolvin D1 receptor GPR32. O75388. CHO-K1 GPR32 beta-arrestin PathHunter luminescence, 90 min; zero percent set by DMSO-only wells. activation, % at 76.9 µM. actives 2.5% (n = 48,000);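 active = activation of at least 60% and not above a set upper limit, about 1 call in 100 departs from these limits; inconclusive = activation of 40% to 60%, or above that upper limit; inactive = activation under 40%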; also: 0% is about no effect
Target sequence (O75388 whole entry, looked up): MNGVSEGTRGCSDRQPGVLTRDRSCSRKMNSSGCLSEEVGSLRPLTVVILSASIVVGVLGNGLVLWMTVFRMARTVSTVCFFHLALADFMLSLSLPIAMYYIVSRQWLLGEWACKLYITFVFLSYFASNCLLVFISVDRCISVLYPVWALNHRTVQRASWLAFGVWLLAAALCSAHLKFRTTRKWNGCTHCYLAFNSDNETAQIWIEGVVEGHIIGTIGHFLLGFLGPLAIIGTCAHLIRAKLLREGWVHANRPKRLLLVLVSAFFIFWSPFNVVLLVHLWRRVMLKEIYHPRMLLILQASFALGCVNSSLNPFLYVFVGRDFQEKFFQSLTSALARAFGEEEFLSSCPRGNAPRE
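Agonism was scored as beta-arrestin recruitment to ProLink-fused GPR32 in stably transfected CHO-K1 cells, giving a chemiluminescent beta-Gal signal; compounds were incubated 90 min at 37 °C.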
HTT-AS act: HTT-AS promoter activation; HEK293 HTT-AS promoter firefly luciferase reporter, 24 h; response scale: percent change from vehicle, -100% = no light; Potency, µM (titrated, usually from 57.5 µM), without a hit: at the highest dose activity change, positive = activation, most hits filed as activators; AID 1508624; actives 0.24% (n = 48,000); also: potency is read from the fitted curve at half-maximal effect; nearly all actives have a fitted effect of over 55% in size
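Firefly luciferase signal from promoter-reporter HEK293 cells was scaled between vehicle (0%) and zero RLU (-100%). Compounds were tested at final concentrations of up to 57.5 uM over 24 h at 37 degrees C. PTC124 at 50 uM final served as control inhibitor.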
Active calls of the source: *; ! = not active in a repeat; [ ] = dose if it differs, or a comment. Unless noted, calls follow the shape of the dose curve; as a rule, active = well fitted curve in the direction sought with a large enough effect; inconclusive = small, poorly fitted or top-dose-only effect, or another doubt; inactive = no such curve, though single readings can be large; an effect the other way counts as inactive or inconclusive.

What do the screens show for `COc1ccc(NC(=O)Cn2c(=O)oc3cc(S(=O)(=O)NC4CCCC4)ccc32)cc1OC`?
NTMT1 inhibitor: -4%; HTT prom inh: inconclusive; GPR32 ag: -3; HTT-AS act: -24%

How did Cc1ccc(NC(=O)CCc2c(C)nc3c(-c4ccccc4)c(C)nn3c2C)c(C)c1 do in these assays?
NTMT1 inhibitor: -4%; HTT prom inh: -11%; GPR32 ag: 11; HTT-AS act: -11%

Results for Cc1cccc(N(C)c2nc3ccc(C)cc3n3cnnc23)c1 ?
NTMT1 inhibitor: inconclusive; HTT prom inh: 13%; GPR32 ag: 66*; HTT-AS act: 13%

Results for COc1ccccc1NC(=O)CCS(=O)(=O)c1cc2c3c(c1)CCN3C(=O)CC2 ?
NTMT1 inhibitor: -2%; HTT prom inh: 4%; GPR32 ag: -13; HTT-AS act: 2%

Results for CC(=O)N1c2ccccc2CC1C(=O)N1CCN(c2ccccc2F)CC1 (stereo not given) ?
NTMT1 inhibitor: -2%; HTT prom inh: -23%; GPR32 ag: -14; HTT-AS act: -6%

How did CC(C)Oc1ccc2c(=O)c(-c3ccccc3)coc2c1 do in these assays?
NTMT1 inhibitor: 4%[57.5 µM]; HTT prom inh: 24%; GPR32 ag: 15; HTT-AS act: 0.86µM*!

What do the screens show for `CCOc1ccc2nc(NC(=O)c3ccccc3)sc2c1`?
NTMT1 inhibitor: inconclusive; HTT prom inh: 31%; GPR32 ag: 1; HTT-AS act: inconclusive

How did COc1cc2ncnc(Nc3ccc(F)c(Cl)c3)c2cc1OCCCN1CCOCC1 do in these assays?
NTMT1 inhibitor: 13µM*!; HTT prom inh: inconclusive; GPR32 ag: 77*; HTT-AS act: -32%

Results for CCC(C)C(=O)OC12C(OC(C)=O)C(C)C3(O)C(C=C(CO)CC4(O)C(=O)C(C)=CC43)C1C2(C)C (stereo not given) ?
NTMT1 inhibitor: 5%[29.8 µM]

What do the screens show for `COc1cccc(C(=O)Nc2nc3c(s2)CCCC3)c1`?
NTMT1 inhibitor: 40µM*; HTT prom inh: 15%; GPR32 ag: 0; HTT-AS act: inconclusive

How did Cc1ccc2nc(N3CCN(C(=O)C4CC4)CC3)sc2c1 do in these assays?
NTMT1 inhibitor: 4%; HTT prom inh: 44%; GPR32 ag: -5; HTT-AS act: inconclusive

Results for CCOC(=O)c1cccc(Nc2nc(C(=O)OCC)nc3ccccc23)c1 ?
NTMT1 inhibitor: -1%; HTT prom inh: inconclusive; GPR32 ag: -9; HTT-AS act: -25%

Results for COc1cc(CNCCSc2nnnn2C)ccc1OCc1ccccc1C ?
NTMT1 inhibitor: inconclusive; HTT prom inh: 9%; GPR32 ag: 73*; HTT-AS act: 0%

What do the screens show for `Cc1c(Cl)cccc1Nc1nc2ccc(C(=O)c3ccccc3)cc2n2cnnc12`?
NTMT1 inhibitor: 19%; HTT prom inh: inconclusive; GPR32 ag: -23; HTT-AS act: -25%

What do the screens show for `COc1ncc(Nc2ncc(C(C)N3CCN(S(C)(=O)=O)CC3)cc2-c2nc(C)nc(N)n2)cc1F` (stereo not given)?
NTMT1 inhibitor: -21%

How did Cc1ccc(C(=O)NCC(c2cccs2)S(=O)(=O)c2cccs2)cc1 (stereo not given) do in these assays?
NTMT1 inhibitor: 6%; HTT prom inh: inconclusive; GPR32 ag: 74*; HTT-AS act: -36%

Results for CCN(c1cccc(C)c1)S(=O)(=O)c1nnc(NC(=O)c2cccs2)s1 ?
NTMT1 inhibitor: 10%; HTT prom inh: -18%; GPR32 ag: 62*; HTT-AS act: -28%

What do the screens show for `Cc1ccc(S(=O)(=O)c2nc(-c3ccco3)oc2SCC(=O)c2ccc(Cl)cc2)cc1`?
NTMT1 inhibitor: -5%; HTT prom inh: inconclusive; GPR32 ag: -13; HTT-AS act: -13%

How did CCCCNC(=O)CCc1c(C)nc2cc(-c3ccccc3)nn2c1C do in these assays?
NTMT1 inhibitor: -7%; HTT prom inh: 2µM*; GPR32 ag: -4; HTT-AS act: -70%

Results for O=C1C=CC2OC(c3ccccc3)C(O)C2O1 (stereo not given) ?
NTMT1 inhibitor: 15%[57.5 µM]

What do the screens show for `Cc1cccc(-c2nc(SCc3cc(=O)c4c(C)cc(C)cc4[nH]3)n[nH]2)c1`?
NTMT1 inhibitor: -8%; HTT prom inh: -25%; GPR32 ag: 116*; HTT-AS act: -41%

What do the screens show for `CN(CC(=O)N(Cc1ccc(C2CCCCC2)cc1)c1ccc(C(=O)O)c(O)c1)S(=O)(=O)c1c(F)c(F)c(F)c(F)c1F`?
NTMT1 inhibitor: 32µM*; HTT prom inh: 32%; HTT-AS act: 20%

Results for COc1ccc2c(c1)CCc1c(C(=O)Nc3cnn(Cc4ccc(Cl)cc4Cl)c3)noc1-2 ?
NTMT1 inhibitor: inconclusive; HTT prom inh: -11%; GPR32 ag: -20; HTT-AS act: -4%

How did COc1ccc(N2CCN(c3ccc(-c4nc(-c5cccc(C)c5)no4)cc3[N+](=O)[O-])CC2)cc1 do in these assays?
NTMT1 inhibitor: 34%; HTT prom inh: 25%; GPR32 ag: 10; HTT-AS act: 21%

How did COc1ncc(-c2ccc3c(Nc4cc(Oc5cc(F)cc(F)c5)cc(C(=O)O)c4)c(S(=O)(=O)NC4CC4)cnc3c2)c(OC)n1 do in these assays?
NTMT1 inhibitor: 11µM*!

How did CC(C)c1ccc(Nc2ncnc3c2nc2n3CCCC2)cc1 do in these assays?
NTMT1 inhibitor: 79µM*; HTT prom inh: -19%; GPR32 ag: 32; HTT-AS act: inconclusive

How did O=C(Nc1ccc(C(=O)N2CCCCC2)cc1)c1nsc2ccccc12 do in these assays?
NTMT1 inhibitor: 14µM*; HTT prom inh: -12%; GPR32 ag: 11; HTT-AS act: inconclusive

What do the screens show for `CCC(=O)Nc1ccc(-c2nc3ncccc3o2)cc1C`?
NTMT1 inhibitor: -10%; HTT prom inh: 31%; GPR32 ag: inconclusive; HTT-AS act: 11µM*

Results for COCCCOc1ccnc(CS(=O)c2nc3ccccc3[nH]2)c1C (stereo not given) ?
NTMT1 inhibitor: 18µM*!; HTT prom inh: 15%; GPR32 ag: 11; HTT-AS act: 13%

Results for Cc1ccc(-c2nn(C(C)(C)CNC(=O)c3ccncc3)c3ncnc(N)c23)cc1 ?
NTMT1 inhibitor: 8%

What do the screens show for `O=C(Nc1ccc(Cl)c(Cl)c1)Nc1nnc(-c2cccnc2)s1`?
NTMT1 inhibitor: 22µM*

What do the screens show for `CCCCCCOC(=O)/N=C(\N)c1ccc(NCc2nc3cc(C(=O)N(CCC(=O)OCC)c4ccccn4)ccc3n2C)cc1`?
NTMT1 inhibitor: 7%[57.5 µM]

Screens: PubChem BioAssay, National Center for Advancing Translational Sciences (NCATS)
